According to PubChem BioAssay (Tox21):
Results filed as inconclusive are left out. A number with no mark means an inactive call. Active and inactive are the calls of the source. Calls follow the shape of the dose curve; as a rule, active = well fitted curve in the direction sought with a large enough effect in the repeat runs; inconclusive = weak or mixed curves; inactive = no such curve, though single readings can be large; an effect the other way counts as inactive or inconclusive.

Assay: qHTS RealTime-Glo MT Cell Viability Assay in HEK293 cells - 8 hour (AID 1224887); also: nearly all actives have a fitted effect of over 50% in size; also: potency is read from the fitted curve at half-maximal effect; as to activity change, negative = cytotoxicity: top concentration of the series differs between compounds
Conditions: RealTime-Glo luminescence; series mostly up to 76.8 µM; activity change, negative = cytotoxicity: at the top concentration
Outline: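 HEK293 cells mixed with RealTime-Glo reagents (NanoLuc plus cell-permeant prosubstrate) at 600 cells/well, preincubated 5 h at 37 C/5% CO2, then given 23 nL compound in DMSO. Nonlytic luminescence from viable cells was read at 0, 8, 16, 24, 32 and 40 h.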
% is scaled to controls: 0 for no effect and ±100 for the full control effect.

SMILES	Potency	activity change, negative = cytotoxicity
CCCCCCOc1ccc(N)cc1	19.5 µM (active)	
CC1=NN(c2cc(Cl)c(S(=O)(=O)O)cc2Cl)C(=O)C1N=Nc1ccc(S(=O)(=O)O)cc1 (stereo not drawn)		-3.27%
CCC1(C)NC(=O)NC1=O (stereo not drawn)		0.502%
CCCCCCCCCCCCCCCCOP(=O)([O-])OCC[N+](C)(C)C		-0.554% [at 35.3 µM]
CCCCCCCCc1ccc(S(=O)(=O)O)cc1		-4%
CCc1cc2cc(OC)c(OC)cc2c(Cc2ccccc2)n1	16.9 µM (active)	
CN(C)CCOc1ccccc1Cc1ccccc1		1.89% [at 35.3 µM]
Oc1ccccc1C=NCc1ccccc1		0.248% [at 35.3 µM]
CC/C=C\CCOC(=O)CCCCC		1.9%
Cc1onc(-c2ccccc2)c1C(=O)Cl		0.74% [at 35.3 µM]
C=CCCCCCCCCO		-7.69%
Clc1cccc(-c2cc(Cl)cc(Cl)c2)c1		-20.8%
CCCCNc1ccc(C(=O)OCCN(CC)CC)cc1		-19.9% [at 35.3 µM]
CC(C)(C)c1cccc(O)c1		4.01%
COC(=O)/C=C(/C)N		2.15% [at 35.3 µM]
CC(C)C(=O)OCC(C)(C)C(O)C(C)C (stereo not drawn)		10.8%
COC(=O)N[C@H](C(=O)N[C@@H](Cc1ccccc1)[C@@H](O)CN(Cc1ccc(-c2ccccn2)cc1)NC(=O)[C@@H](NC(=O)OC)C(C)(C)C)C(C)(C)C		-9.47% [at 35.3 µM]

SMILES	Potency	activity change, negative = cytotoxicity
CCCCCOc1ccc(C2SC(=O)NC2=O)cc1OCC (stereo not drawn)		-6.42% [at 35.3 µM]
NCCCN1CCN(CCCN)CC1		4.58%
CCN(CC)CCNC(=O)COc1ccc(Cl)cc1		1.41% [at 35.3 µM]
CCC(=O)c1ccc2c(c1)N(CCCN(C)C)c1ccccc1S2	9.52 µM (active)	
Cc1cc(NS(=O)(=O)c2ccc(N)cc2)nc(C)n1		-0.352% [at 35.3 µM]
O=Cc1ccc(O)c(O)c1O		-18.7% [at 35.3 µM]
CN(C)C(=O)NC1(c2ccccc2)CCN(CCC[C@]2(c3ccc(Cl)c(Cl)c3)CCCN(C(=O)c3ccccc3)C2)CC1		-28.2% [at 15.8 µM]
CN1CCN(C2=Nc3ccccc3Oc3ccc(Cl)cc32)CC1		-8.74% [at 35.3 µM]
CCN(CC)CCOc1ccc(Cc2ccccc2)cc1		-5.88% [at 35.3 µM]
CCCN(CCC)C(=O)C(CCC(=O)O)NC(=O)c1ccccc1 (stereo not drawn)		5.43% [at 35.3 µM]
CCCc1c2oc(C(=O)O)cc(=O)c2cc2c(=O)cc(C(=O)O)n(CC)c12		3.67% [at 35.3 µM]
CN(CCCN1c2ccccc2CCc2ccccc21)CC(=O)c1ccc(Cl)cc1		-22% [at 35.3 µM]
CC1=C2[C@H](/C=C(\C)C(=O)O)CC[C@@H](C)[C@H]2CC1	25.5 µM (active)	
CC(C)S		4.72%
C=CC(C)(O)CC/C=C(\C)CCC=C(C)C (stereo not drawn)		-1.18%
Cc1ccc(C(C)C)cc1O		-19.4%

Assay: A CellTox Green Cytotoxicity Assay to monitor cytotoxicity in HEK293 cells - 16 hour (AID 1224888); also: nearly all actives have a fitted effect of over 35% in size
Conditions: CellTox Green fluorescence; series mostly up to 76.8 µM; activity change: at the top concentration
Outline: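 HEK293 cells premixed with CellTox Green dye were seeded at 600 cells/well and left 5 h at 37 C/5% CO2 before pin transfer of 23 nL compound in DMSO. Fluorescence from dye bound to dead-cell DNA was read during 40 h treatment.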

SMILES	activity change
CCCCCCOc1ccc(N)cc1	20.8%
CC1=NN(c2cc(Cl)c(S(=O)(=O)O)cc2Cl)C(=O)C1N=Nc1ccc(S(=O)(=O)O)cc1 (stereo not drawn)	-6.88%
CCc1cc2cc(OC)c(OC)cc2c(Cc2ccccc2)n1	-4.65% [at 35.3 µM, hits give high values]
CN(C)CCOc1ccccc1Cc1ccccc1	-9.9% [at 35.3 µM, hits give high values]
CC/C=C\CCOC(=O)CCCCC	36.8%
Cc1onc(-c2ccccc2)c1C(=O)Cl	-1.7% [at 35.3 µM, hits give high values]
C=CCCCCCCCCO	9.2%
CCCCOc1cc(C(=O)NCCN(CC)CC)c2ccccc2n1	13.3% [at 35.3 µM, hits give high values]
CCCCNc1ccc(C(=O)OCCN(CC)CC)cc1	3.87% [at 35.3 µM, hits give high values]
CC(C)(C)c1cccc(O)c1	2.55%
COC(=O)N[C@H](C(=O)N[C@@H](Cc1ccccc1)[C@@H](O)CN(Cc1ccc(-c2ccccn2)cc1)NC(=O)[C@@H](NC(=O)OC)C(C)(C)C)C(C)(C)C	-12.4% [at 35.3 µM, hits give high values]
CCCCCOc1ccc(C2SC(=O)NC2=O)cc1OCC (stereo not drawn)	3.36% [at 35.3 µM, hits give high values]
NCCCN1CCN(CCCN)CC1	-8.76%
CCN(CC)CCNC(=O)COc1ccc(Cl)cc1	-13.7% [at 35.3 µM, hits give high values]
COc1ccc2nc(NC(=O)Nc3ccccc3)sc2c1	39.4% [at 35.3 µM, hits give high values]
CCC(=O)c1ccc2c(c1)N(CCCN(C)C)c1ccccc1S2	12.1% [at 35.3 µM, hits give high values]
O=Cc1ccc(O)c(O)c1O	-2.45% [at 35.3 µM, hits give high values]
CN(C)C(=O)NC1(c2ccccc2)CCN(CCC[C@]2(c3ccc(Cl)c(Cl)c3)CCCN(C(=O)c3ccccc3)C2)CC1	-0.407% [at 15.8 µM, hits give high values]
CCOc1ccc(NS(=O)(=O)c2ccc(N)cc2)nn1	-1.79% [at 35.3 µM, hits give high values]
CCN(CC)CCOc1ccc(Cc2ccccc2)cc1	-3.16% [at 35.3 µM, hits give high values]
CN(CCCN1c2ccccc2CCc2ccccc21)CC(=O)c1ccc(Cl)cc1	3.29% [at 35.3 µM, hits give high values]
Nc1ccc(Oc2ccc(N)c(N)c2)cc1	-8.7%

Assay: qHTS RealTime-Glo MT Cell Viability Assay in HepG2 cells - 0 hour (AID 1224889); also: nearly all actives have a fitted effect of over 50% in size
Conditions: RealTime-Glo luminescence; series mostly up to 76.8 µM; activity change, negative = cytotoxicity: at the top concentration
Outline: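 qHTS, HepG2, 600 cells/well, RealTime-Glo (NanoLuc + prosubstrate) added with cells; 5 h preincubation; DMSO compound addition; 37 C; luminescence at 0/8/16/24/32/40 h.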

SMILES	activity change, negative = cytotoxicity
CCCCCCOc1ccc(N)cc1	11.6%
CCC1(C)NC(=O)NC1=O (stereo not drawn)	13.7%
CCCCCCCCCCCCCCCCOP(=O)([O-])OCC[N+](C)(C)C	15.6% [at 35.3 µM]
CCCCCCCCc1ccc(S(=O)(=O)O)cc1	-2.45%
CCc1cc2cc(OC)c(OC)cc2c(Cc2ccccc2)n1	-20.4% [at 35.3 µM]
CN(C)CCOc1ccccc1Cc1ccccc1	17.7% [at 35.3 µM]
Oc1ccccc1C=NCc1ccccc1	0.234% [at 35.3 µM]
Cc1onc(-c2ccccc2)c1C(=O)Cl	0.502% [at 35.3 µM]
C=CCCCCCCCCO	0.402%
Clc1cccc(-c2cc(Cl)cc(Cl)c2)c1	1.65%
CCCCOc1cc(C(=O)NCCN(CC)CC)c2ccccc2n1	7.2% [at 35.3 µM]
CCCCNc1ccc(C(=O)OCCN(CC)CC)cc1	10.5% [at 35.3 µM]
CC(C)(C)c1cccc(O)c1	9.88%
COC(=O)/C=C(/C)N	-0.287% [at 35.3 µM]
CC(C)C(=O)OCC(C)(C)C(O)C(C)C (stereo not drawn)	6.09%
CCCCCOc1ccc(C2SC(=O)NC2=O)cc1OCC (stereo not drawn)	-8.82% [at 35.3 µM]
NCCCN1CCN(CCCN)CC1	-4.12%

SMILES	activity change, negative = cytotoxicity
CC[C@H]1CC[C@H](NCc2cc3c(cc2OC)[C@H]2C[C@H]2C(=O)N3C)[C@H](c2ccccc2)N1	-0.412%
CCN(CC)CCNC(=O)COc1ccc(Cl)cc1	3.47% [at 35.3 µM]
COc1ccc2nc(NC(=O)Nc3ccccc3)sc2c1	1.53% [at 35.3 µM]
Cc1cc(NS(=O)(=O)c2ccc(N)cc2)nc(C)n1	1.2% [at 35.3 µM]
O=Cc1ccc(O)c(O)c1O	4.39% [at 35.3 µM]
CN(C)C(=O)NC1(c2ccccc2)CCN(CCC[C@]2(c3ccc(Cl)c(Cl)c3)CCCN(C(=O)c3ccccc3)C2)CC1	-2.18% [at 15.8 µM]
CN1CCN(C2=Nc3ccccc3Oc3ccc(Cl)cc32)CC1	10.3% [at 35.3 µM]
CCOc1ccc(NS(=O)(=O)c2ccc(N)cc2)nn1	3.9% [at 35.3 µM]
CCN(CC)CCOc1ccc(Cc2ccccc2)cc1	13.5% [at 35.3 µM]
CCCN(CCC)C(=O)C(CCC(=O)O)NC(=O)c1ccccc1 (stereo not drawn)	0.366% [at 35.3 µM]
CCCc1c2oc(C(=O)O)cc(=O)c2cc2c(=O)cc(C(=O)O)n(CC)c12	11% [at 35.3 µM]
CN(CCCN1c2ccccc2CCc2ccccc21)CC(=O)c1ccc(Cl)cc1	4.5% [at 35.3 µM]
CC1=C2[C@H](/C=C(\C)C(=O)O)CC[C@@H](C)[C@H]2CC1	-12.6%
CC(C)S	2.51%
C=CC(C)(O)CC/C=C(\C)CCC=C(C)C (stereo not drawn)	-12.3%
Cc1ccc(C(C)C)cc1O	19.7%
